This passage reports inhibition results from PubChem BioAssay AID588778 (Southern Research Institute, 2011).

The nature of this experiment: Vibrio cholerae motility inhibitors, OD read-out (AID 588778). The note with it: stronger effect = higher value.
The mark [1] stands for this setting: measured here: bacterial viability at 10 ug/mL.

The whole screen tested about 10,000 compounds, of which fewer than 10 were called active. The rule behind the calls is not given here. The list is a sample of the results.

With `Cc1c(NC(=O)c2nn3c(C(F)(F)F)c4c(nc3c2Cl)-c2ccccc2CC4)c(=O)n(-c2ccccc2)n1C`, the inhibition runs as follows: (concentration not given here) -11.3% (inactive); under setting [1], -0.51%.
Consider `S=C1NC(C23CC4CC(CC(C4)C2)C3)=CC(c2ccc(Cl)cc2)N1` (stereo not drawn), for which the inhibition by setting is: (concentration not given here) -6.78% (inactive); under setting [1], -4.13%.
The matching figures for `CC(C)CC(C(=O)Oc1ccc2c3c(c(=O)oc2c1)CCC3)N1C(=O)c2ccccc2C1=O` (stereo not drawn): 6.55% (inactive) and -2.25%.
For `CCC(=O)OCC12COC3c4ccccc4OC(C)(CC1C)C3C2C` (stereo not drawn) the same measures were -16.5% (inactive) and -10.6%.
For `CCOC(=O)c1ccc(NC(=O)COc2ccc3oc(=O)cc(C)c3c2)cc1` the same measures were -17.2% (inactive) and -0.82%.
Regarding `Cc1ccccc1C(=O)N1CCN(c2nc(N3CCCC3)nc(N3CCCC3)n2)CC1`, the inhibition runs as follows: (concentration not given here) -0.47% (inactive); under setting [1], 0.25%.
The matching figures for `O=C(Cc1c(F)cccc1Cl)NCc1ccc2c(c1)OCO2`: 40% (inactive) and 7.78%.
For `O=C(CSc1nnnn1-c1ccccc1)c1cc2ccccc2oc1=O` the same measures were 3.97% (inactive) and -4.29%.
The matching figures for `COCCSc1nnc(NC(=O)Cc2c(F)cccc2Cl)s1`: -2.92% (inactive) and -1.31%.
Turning to `O=C(NC(=O)c1ccccc1)Nc1ccc(Br)cc1`, the inhibition is -16.2% (inactive) (concentration not given here) and -9.72% under setting [1].
For `COc1c(C)cc(Br)cc1C(=O)NC(=S)Nc1nc(C)cc(C)n1` the same measures were -16.1% (inactive) and -11.8%.
The matching figures for `CCCCC(=O)Nc1ccc(NC(=O)C(Cl)(Cl)Cl)cc1OC`: 3.09% (inactive) and -3.52%.
For `O=C(CCOc1ccccc1)Nc1ccc(Br)cc1` the same measures were -9.09% (inactive) and -6.95%.
In the case of `O=C(NCc1ccc(-c2nc3ccccc3s2)cc1)c1ccc(Br)o1`, the inhibition runs as follows: (concentration not given here) 1.75% (inactive); under setting [1], 9.78%.
The matching figures for `Cc1ccc(S(=O)(=O)Nc2cc(Sc3nnnn3-c3ccccc3)c(O)c3ccccc23)cc1`: 15.9% (inactive) and 1.17%.
Turning to `COC(=O)C1=C(C)NC(C)=C(C(=O)OC)C1c1sccc1C`, the inhibition runs as follows: (concentration not given here) 20.1% (inactive); under setting [1], -0.13%.
Consider `CC(=O)CSc1nnc(-c2cccnc2)o1`, for which the inhibition (concentration not given here) is -0.39% (inactive) and the inhibition under setting [1] is 0.24%.
Consider `O=C(O)C(Cc1ccccc1)N1C(=O)/C(=C/c2ccc([N+](=O)[O-])cc2)SC1=S` (stereo not drawn), for which the inhibition (concentration not given here) is 8.42% (inactive) and the inhibition under setting [1] is 1.4%.
For the compound `CCOC(=O)c1c(NC(=O)Nc2ccccc2C)sc2c1CC(C)(C)OC2`, the inhibition was 9.16% (inactive) (concentration not given here) and 24.8% under setting [1].
For `COc1ccc(OC)c(C(=O)CCC(=O)Nc2cccc(C(F)(F)F)c2)c1` the same measures were -4.82% (inactive) and 3.82%.
The matching figures for `CCOC(=O)C1(NC(=S)N(CC)CC)Sc2cc(C)ccc2NC1=O` (stereo not drawn): 12.1% (inactive) and 13.5%.
For `CCN(CC)c1ccc(CNC(C)C(O)c2ccccc2)cc1` (stereo not drawn) the same measures were 19.9% (inactive) and 5.6%.
As to `c1ccc2nc3c(nc2c1)CCc1nonc1-3`, the inhibition (concentration not given here) was 0.045% (inactive) and the inhibition under setting [1] is -1.06%.
For `CCOC(=O)c1ccc(CNC(=O)CCC(=O)O)cc1` the same measures were 2.35% (inactive) and -10.3%.
The matching figures for `O=C(CCC(=O)Nc1ccccc1Cl)NNC(=O)Nc1ccc(F)cc1F`: -13.9% (inactive) and -8.28%.
Turning to `O=C(c1c(F)cccc1F)N1CCN(C(c2ccccc2)c2ccccc2)CC1`, the inhibition by setting is: (concentration not given here) 11.9% (inactive); under setting [1], -2.62%.
In the case of `O=C(NC(=S)NNC(=O)c1cnccn1)c1ccc(F)cc1`, the inhibition by setting is: (concentration not given here) 17.5% (inactive); under setting [1], 4.07%.
In the case of `CCSc1nnc(NC(=O)c2ccc(Br)s2)s1`, the inhibition reads like this: (concentration not given here) -21.3% (inactive); under setting [1], -10.2%.
The matching figures for `O=C(O)CCc1ccc(-c2cccs2)n1-c1cc(Cl)ccc1Cl`: 5.81% (inactive) and -0.02%.
With `CCc1ccccc1OCCCCn1c2ccccc2c2ccccc21`, the inhibition (concentration not given here) is -30.3% (inactive) and the inhibition under setting [1] is -15.4%.
For `COCCSc1ccccc1C(=O)NCc1ccc(S(N)(=O)=O)cc1` the same measures were 4.8% (inactive) and 5.23%.
As for `CCCC(=O)N1CCN(c2ccc(NC(=O)COc3ccc(C)c(C)c3)cc2Cl)CC1`, the inhibition is 10.7% (inactive) (concentration not given here) and 4.97% under setting [1].
For `O=C(Nc1nnc(C(F)(F)F)s1)C(Sc1ccccc1)c1ccccc1` (stereo not drawn) the same measures were -9.96% (inactive) and -4.95%.
The matching figures for `O=C(Cc1ccccc1Cl)c1ccc(O)c(O)c1O`: 12.7% (inactive) and 2.63%.
For `COc1cc(OC)c(NC(=O)c2csc3ccccc23)cc1Cl` the same measures were 4.43% (inactive) and 1.11%.
In the case of `COC(C(=O)Nc1cc([N+](=O)[O-])ccc1C)c1ccccc1` (stereo not drawn), the inhibition is 3.61% (inactive) (concentration not given here) and -3.16% under setting [1].
For `O=C(OCc1ccccc1F)c1ccc([N+](=O)[O-])cc1Cl` the same measures were 45.5% (inactive) and 18.5%.
The matching figures for `Cn1ncc(C#N)c1NC(=O)C1CC(c2c(F)cccc2Cl)=NO1` (stereo not drawn): 15.8% (inactive) and 10.8%.
For `Cn1nc([N+](=O)[O-])nc1Sc1nnc(-c2cccnc2)o1` the same measures were 44.4% (inactive) and 15.6%.
Take `COc1cc2c(NCc3ccccc3)cc(O)c(CC(=O)Nc3ccc(Cl)cc3)c2cc1OC`: the inhibition runs as follows: (concentration not given here) 8.57% (inactive); under setting [1], 1.46%.
For `Cc1ccc(-c2c(C(=O)NNC(=S)NCC3CCCO3)csc2C)cc1` (stereo not drawn) the same measures were 17.3% (inactive) and -2.95%.
The matching figures for `Cc1ccccc1NC(=S)NC1CCCC1`: -3.76% (inactive) and -1.53%.
For `O=C(CSc1nc2ccccc2s1)NNC(=S)Nc1ccc(F)c(Cl)c1` the same measures were 47.6% (inactive) and 18.2%.
In the case of `Cc1ccc2c(c1)C(=O)C(=O)N2`, the inhibition was 26.8% (inactive) (concentration not given here) and 12.9% under setting [1].
The matching figures for `Cc1nc(Oc2ccc3c(c2)OCO3)c2cc(-c3ccccc3)sc2n1`: 6.33% (inactive) and 0.3%.
For `Cc1ccc2cccc(OCc3nnc(-c4ccccc4)o3)c2n1` the same measures were 14.5% (inactive) and -1.8%.
For `COC(=O)c1ccc2ccn(CC(N)=O)c2c1` the same measures were 8.78% (inactive) and 7.37%.
As for `COc1cccc(/C=C/C2=NN(c3ccc(Cl)c(Cl)c3)C(c3cccc(OC)c3OC)C2)c1OC` (stereo not drawn), the inhibition (concentration not given here) is 26.7% (inactive) and the inhibition under setting [1] stood at 13.6%.
The matching figures for `Cc1ccccc1NC(=O)NC1CCS(=O)(=O)C1` (stereo not drawn): -0.46% (inactive) and -4.02%.
The matching figures for `C=CCOc1cccc(CNc2ccc3[nH]c(=O)[nH]c3c2)c1`: 33.7% (inactive) and 18.3%.
For the compound `Cc1ccc2nc(-c3cccnc3)cc(C(=O)Nc3ccc4c(C)cc(=O)oc4c3)c2c1`, the inhibition is -7.04% (inactive) (concentration not given here) and 9.26% under setting [1].
The matching figures for `O=C(O)Cc1ccc(NC(=O)c2cccnc2C(=O)O)cc1`: -4.82% (inactive) and -2.46%.
For the compound `Cc1ccc(NC(=O)c2ccccc2NC(=O)Cc2ccc(Cl)cc2)cc1C`, the inhibition runs as follows: (concentration not given here) 11.1% (inactive); under setting [1], 19.3%.
The matching figures for `O=C1C(c2ccccn2)=C(O)c2ccccc21`: 14.8% (inactive) and 4.31%.
